Assay outcomes: PubChem BioAssay, Johns Hopkins Ion Channel Center
Sampled rows, rich in hits. Any-hit rate of the full collection: about 1.6%.
KCNQ2 block = rat KCNQ2 potassium channel inhibitors, primary screen, cell-based, CHO-K1, FluxOR thallium flux, B-score. Potassium voltage-gated channel subfamily KQT member 2 (Rattus norvegicus), O88943. 20 min; hits give low values. B-score at 10 µM. hit rate 1.1% among 310,000. AID 2156, 2009;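 active = fluorescence ratio B-score at most minus 3 library SDs, with starting brightness B-score within 2 library SDs, cut at about -5.5 in these data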
Target sequence (O88943 whole entry, looked up): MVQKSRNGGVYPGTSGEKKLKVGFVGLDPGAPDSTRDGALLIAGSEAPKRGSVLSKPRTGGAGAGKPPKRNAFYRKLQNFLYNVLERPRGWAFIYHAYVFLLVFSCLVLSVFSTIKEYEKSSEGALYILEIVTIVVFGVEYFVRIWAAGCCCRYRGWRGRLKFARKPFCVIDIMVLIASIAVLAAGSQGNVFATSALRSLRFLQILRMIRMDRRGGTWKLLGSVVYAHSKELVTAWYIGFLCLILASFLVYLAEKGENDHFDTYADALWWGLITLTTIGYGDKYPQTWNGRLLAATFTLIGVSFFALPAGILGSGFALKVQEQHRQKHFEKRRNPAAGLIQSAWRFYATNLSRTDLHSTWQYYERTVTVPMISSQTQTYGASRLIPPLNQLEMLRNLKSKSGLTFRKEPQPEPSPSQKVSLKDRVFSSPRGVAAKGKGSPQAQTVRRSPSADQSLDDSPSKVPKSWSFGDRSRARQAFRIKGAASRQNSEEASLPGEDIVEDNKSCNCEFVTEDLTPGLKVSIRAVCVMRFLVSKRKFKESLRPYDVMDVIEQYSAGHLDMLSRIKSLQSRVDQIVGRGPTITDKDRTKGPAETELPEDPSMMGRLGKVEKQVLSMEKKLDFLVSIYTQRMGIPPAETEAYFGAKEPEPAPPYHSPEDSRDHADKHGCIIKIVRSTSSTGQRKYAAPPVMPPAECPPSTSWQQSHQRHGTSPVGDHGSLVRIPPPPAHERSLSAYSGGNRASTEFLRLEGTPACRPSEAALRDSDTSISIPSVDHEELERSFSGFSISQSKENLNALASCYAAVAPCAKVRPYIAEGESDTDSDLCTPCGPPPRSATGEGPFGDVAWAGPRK
KCNQ2 pot = potentiators of rat KCNQ2 potassium channel. Potassium voltage-gated channel subfamily KQT member 2 (Rattus norvegicus), O88943. CHO-K1 KCNQ2, FluxOR thallium flux fluorescence; hits give high values. B-score at 10 µM. hit rate 0.54% among 310,000;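 active = fluorescence ratio B-score at least 3 SD of library B-scores, with initial fluorescence B-score within 3 of them, cut at about 5.3 in these data; same plate scores as AID 2156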;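 note: B-score of peak minus minimum over baseline fluorescence ratio after K+ and Tl+ stimulus; positive B-score means potentiation of KCNQ2 with more thallium influx and brighter signal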
KCNQ2 inh conf = rat KCNQ2 potassium channel inhibitors, confirmation, cell-based, thallium flux; hit rate 57% among 1,000; KCNQ2-expressing cells, inhibition; hits give low values; shares compounds with KCNQ2 block; activity change, negative = inhibition, % at 10 µM;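 note: 0% = vehicle wells and values are ratio percent relative to vehicle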
KCNQ1 spec = human KCNQ1 channel inhibition, counter-screen for KCNQ2 inhibitor project, cell-based, FluxOR thallium flux; hit rate 15% among 1,000; shares compounds with KCNQ2 block; KCNQ1-expressing cells, FluxOR thallium flux fluorescence; hits give low values; activity change, negative = inhibition, % at 10 µM;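 active = activity change at least 3 SD of negative controls below their mean in both duplicate wells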;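 note: CHO cells stably transfected with KCNQ1 and depolarized by potassium stimulus; peak minus minimum fluorescence over baseline after thallium addition; 0% = vehicle negative control and -100% = blank without thallium stimulus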
CHO Tl ctr = thallium flux change in parental CHO cells, counter-screen for KCNQ2 inhibitor project. shares compounds with KCNQ2 block. hits give low values. activity change, % at 10 µM. hit rate 14% among 1,000. AID 493029, 2011;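 note: 0% = vehicle negative controls with stimulus buffer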
KCNQ2 inh confirm = rat KCNQ2 channel inhibitors, confirmation, cell-based, automated patch clamp, single concentration | hit rate 49% among 550 | shares compounds with KCNQ2 block | calls only at 10 µM | KCNQ2-expressing cells, automated patch clamp current
An asterisk follows results filed as active. Unless noted, the rule behind the calls is not given here.

Results for CC(C)OC(=O)Nc1ccc(N=C(N)N[N+](=O)[O-])cc1 ?
KCNQ2 block: inactive

What do the screens show for `COc1cc(/C=C/[N+](=O)[O-])ccc1O`?
KCNQ2 block: -7.1*; KCNQ2 pot: -7.1; KCNQ2 inh conf: -32%*; KCNQ1 spec: -30%*; CHO Tl ctr: -24%*; KCNQ2 inh confirm: inactive

How did CSc1ncc(CN2CCCC(C(=O)c3cccc(Cl)c3)C2)cn1 (stereo not drawn) do in these assays?
KCNQ2 block: inactive; KCNQ2 pot: 1

Results for O=C(CSC1c2ccccc2-c2ccccc21)N/N=C/c1ccccc1O ?
KCNQ2 block: inactive; KCNQ2 pot: 1

How did CCC1(CC)C(=O)N(Cc2ccccc2)C(=O)N(Cc2ccccc2)C1=O do in these assays?
KCNQ2 block: -8.2*; KCNQ2 pot: -8.2; KCNQ2 inh conf: inactive; KCNQ1 spec: inactive; CHO Tl ctr: inactive

How did Nc1ccccc1-[n+]1c(-c2ccccc2)cc(-c2ccccc2)cc1-c1ccccc1 do in these assays?
KCNQ2 block: -6.5*; KCNQ2 pot: -6.5

Results for N=C1SCC(=O)N1Cc1ccccc1 ?
KCNQ2 block: inactive; KCNQ2 pot: 1.3

How did Cc1cc(OCC(=O)NC(Cc2ccc(Cl)cc2)C(=O)O)c2c3c(c(=O)oc2c1)CCC3 (stereo not drawn) do in these assays?
KCNQ2 block: inactive

What do the screens show for `CCCCn1c(=O)c(C(=O)NC(C)c2ccccc2)c(O)c2ccccc21` (stereo not drawn)?
KCNQ2 block: -12*; KCNQ2 pot: -12; KCNQ2 inh conf: inactive; KCNQ1 spec: inactive; CHO Tl ctr: inactive

What do the screens show for `Cc1cc(N2C(=O)C3CCCN3C2c2sccc2C)no1` (stereo not drawn)?
KCNQ2 block: inactive; KCNQ2 pot: 1.3

Results for Cc1ccc(NP(=O)(Nc2ccc(C)cc2)Oc2ccccc2)cc1 ?
KCNQ2 block: -7.1*; KCNQ2 pot: -7.1; KCNQ2 inh conf: -31%*; KCNQ1 spec: inactive; CHO Tl ctr: inactive; KCNQ2 inh confirm: active

Results for COc1ccc(OC)c(C(O)C2CCCCN2)c1 (stereo not drawn) ?
KCNQ2 block: inactive

Results for C[n+]1c(-c2ccccc2)cc(-c2ccc(Cl)cc2)cc1-c1ccccc1 ?
KCNQ2 block: inactive; KCNQ2 pot: 1

What do the screens show for `Cc1ccc(-c2cc(-c3ccc(C)cc3)[n+](C)o2)cc1`?
KCNQ2 block: inactive

How did COc1cccc(OP(=O)(Nc2ccccc2)Oc2cccc(OC)c2)c1 do in these assays?
KCNQ2 block: -7.1*; KCNQ2 pot: -7.1

What do the screens show for `O=P(Nc1ccccc1)(Nc1ccccc1)Oc1ccc(Cl)cc1`?
KCNQ2 block: -9.7*; KCNQ2 pot: -9.7; KCNQ2 inh conf: inactive; KCNQ1 spec: inactive; CHO Tl ctr: inactive

What do the screens show for `O=C(Nc1cccc2ccccc12)c1nn(C23CC4CC(CC(C4)C2)C3)cc1Br`?
KCNQ2 block: -8*; KCNQ2 pot: -8; KCNQ2 inh conf: -26%*; KCNQ1 spec: inactive; CHO Tl ctr: inactive; KCNQ2 inh confirm: inactive

How did Cc1cc(O)c2c3c(c(=O)oc2c1)CCC(C)C3 (stereo not drawn) do in these assays?
KCNQ2 block: inactive

What do the screens show for `CCOP(=O)(OCC)C(NC(=O)c1cccc(C)c1)C(Cl)(Cl)Cl` (stereo not drawn)?
KCNQ2 block: inactive; KCNQ2 pot: 0.7

What do the screens show for `COc1ccc(C(Nc2ccccc2)P(=O)(Oc2ccccc2)Oc2ccccc2)cc1` (stereo not drawn)?
KCNQ2 block: inactive; KCNQ2 pot: 0.15

How did O=C(c1cc(C(=O)NCc2ccccc2)c(=O)n(Cc2ccccc2)c1)c1cc(Br)ccc1O do in these assays?
KCNQ2 block: -8.2*; KCNQ2 pot: -8.2; KCNQ2 inh conf: -34%*; KCNQ1 spec: -39%*; CHO Tl ctr: -32%*; KCNQ2 inh confirm: inactive

How did O=C(O)c1ccc(-[n+]2c(-c3ccccc3)cc(-c3ccccc3)cc2-c2ccccc2)cc1 do in these assays?
KCNQ2 block: inactive; KCNQ2 pot: 1.9

Results for CCN(CC)CCN=C(C)c1c(O)n(-c2ccccc2OC)c(=O)[nH]c1=O ?
KCNQ2 block: inactive

How did CCc1c(C)nc(N)nc1N1N=C1SCC#N do in these assays?
KCNQ2 block: inactive; KCNQ2 pot: 2.5
